# M1 ag parental – M1 agonist counterscreen hit in parental CHO-K1 cells. 0.48% of 360,000 active. Fluo-8 calcium fluorescence; scaled to maximal ATP response, vehicle zero. activation, % at 3 µM; in the data active means activation above about 15%;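 further: untransfected CHO-K1 host cells lacking M1 receptor as counterscreen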
# CHO-K1 Ca PAM – M1 PAM counterscreen hit in parental CHO-K1 cells; ATP EC20, Fluo-8 calcium fluorescence; 0% at ATP EC20, 100% at ATP max; activation, % at 3 µM; 0.02% of 360,000 active; AID 602247;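 active means activation above the run cutoff, the mean activation of all test compounds plus 3 SD, cut at about 40% in these data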;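 further: peak over basal fluorescence ratio in a 140 s read after ATP addition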
# CHRM1 antagonist – blocks human M1 muscarinic receptor. AID 588852. CHO-K1 hM1, Fluo-8 calcium fluorescence, ACh EC80 antagonist. P11229. inhibition, % at 3 µM. 1.3% of 360,000 active;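 active means percent inhibition above its own plate's cutoff, namely the mean of that plate's compound wells plus 3 SD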;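 further: peak over basal fluorescence ratio during 140 s after agonist addition; 0% = ACh EC80 plus DMSO and 100% = DMSO alone without agonist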
# Target sequence (P11229 whole entry, looked up): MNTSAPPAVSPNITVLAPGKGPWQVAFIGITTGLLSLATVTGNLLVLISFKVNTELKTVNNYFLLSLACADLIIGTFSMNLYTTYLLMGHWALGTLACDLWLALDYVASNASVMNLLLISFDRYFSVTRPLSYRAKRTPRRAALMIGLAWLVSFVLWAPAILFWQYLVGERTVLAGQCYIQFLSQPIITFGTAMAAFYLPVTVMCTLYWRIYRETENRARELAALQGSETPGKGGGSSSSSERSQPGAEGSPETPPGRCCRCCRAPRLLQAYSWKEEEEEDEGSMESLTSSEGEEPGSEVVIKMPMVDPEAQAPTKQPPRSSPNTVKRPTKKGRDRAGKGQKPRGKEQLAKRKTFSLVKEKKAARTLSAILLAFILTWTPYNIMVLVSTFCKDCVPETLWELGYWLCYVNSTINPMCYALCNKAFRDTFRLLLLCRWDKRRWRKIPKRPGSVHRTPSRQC
# M1 PAM – positive allosteric modulators of human M1 muscarinic receptor; CHO-K1 hM1, Fluo-8 calcium fluorescence, ACh EC20; 0% = ACh EC20, 100% = maximal ACh; activation, % at 3 µM; 0.088% of 360,000 active; in the data active means activation above about 19%, passing the limit was not always enough
# CHRM1 agonist – human M1 muscarinic receptor agonism; CHO-K1 hM1, Fluo-8 calcium fluorescence, agonist mode; 0% DMSO, 100% acetylcholine EC100; AID 588814; P11229; activation, % at 3 µM; 0.33% of 360,000 active;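 active means activation above the run's mean compound activation plus 3 SD, cut at about 16% in these data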;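 further: peak over basal fluorescence ratio within a 140 s kinetic read after compound addition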
# CHO-K1 Ca antag – counter-screen for M1 antagonists: effect in parental CHO-K1 cells. AID 602250. 0.6% of 360,000 active. ATP-induced calcium, Fluo-8 fluorescence. inhibition, % at 3 µM;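 active means inhibition above a per-plate cutoff, the plate's mean sample inhibition plus 3 SD, cut at about 24% in these data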;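 further: 0% = DMSO plus EC80 ATP and 100% = DMSO alone without ATP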
# The depositor's hits bear a star. The list is not random: actives were taken first. Their share in the collection is about 2.4%.
SMILES,M1 ag parental,CHO-K1 Ca PAM,CHRM1 antagonist,M1 PAM,CHRM1 agonist,CHO-K1 Ca antag
O=C(COc1ccc(Cl)cc1)NCc1nnc(SCC(=O)Nc2ccccc2F)o1,1,17,-11,10,-8,-5
COc1ccc(-c2cc(NC=O)c3ncc(-c4ccc(OC)c(OC)c4)n3c2)cc1,1,8,-5,2,-4,1
COC(=O)C(Cc1ccc(OC(=O)c2ccc(Cl)cc2)cc1)N1Cc2ccccc2C1=O (stereo not drawn),9,2,21*,-15,3,34*
COc1ccccc1NC(=S)N1CCN(c2cccc(C)c2C)CC1,1,20,-14,5,-6,-13
CCOC(=O)CSc1ccc2nnc(-c3ccccc3)n2n1,1,-11,-4,4,-3,26*
CCC(C)C(NS(=O)(=O)c1ccc(C)cc1)C(=O)Oc1ccc2c3c(c(=O)oc2c1)CCC3 (stereo not drawn),4,49*,-19,-8,-4,-27
NC(=O)C1CCN(Cc2ccc(OCc3ccccc3)cc2)CC1,1,8,27,-17,-10,3
CCOC(=O)C1=CCN(S(=O)(=O)c2ccc(C)cc2)C1c1ccc(Cl)cc1 (stereo not drawn),1,14,-7,-8,-5,12
COc1ccc(N/C(N)=N/c2nc(C)cc(C)n2)cc1,7,-5,21,-14,-6,19
CC(C)C(=O)Nc1ccc(C(=O)Nc2ccc(S(=O)(=O)N3CCOCC3)cc2)cc1,0,15,-21,11,-1,-3
Cc1ccc(-c2c(C(=O)N/N=C/c3ccsc3)nnn2-c2nonc2N)cc1,17*,2,-1,1,41*,-4
CN(C)c1cc[n+](Cc2c(Cl)cccc2Cl)cc1,0,19,80*,-21,-5,-9
COc1cc2[nH]c(=O)c(C(=O)NCc3ccccc3Cl)c(O)c2cc1OC,0,11,-11,8,1,0
O=C(O)c1ccc(N2CCS(=O)(=O)CC2)cc1,0,12,-3,7,-6,-3
Cc1c(NC(=O)C(C)OC(=O)Cc2ccc(F)cc2)c(=O)n(-c2ccccc2)n1C (stereo not drawn),0,-17,38*,-14,-1,25*
CC(=O)Nc1ccc(C(=O)N2CCc3cc4c(cc3C2C)OCCCO4)cc1 (stereo not drawn),0,13,57*,-33,-13,0
S=c1nc2c(n[nH]1)c1ccccc1n2CCc1ccccc1,0,18,-18,11,20*,-1
Cc1[nH]c(=O)[nH]c(=O)c1S(=O)(=O)Nc1ccc(F)cc1Cl,0,-10,-24,21,-1,4
COc1cccc(-c2nc(CS(=O)(=O)CC(=O)NCc3ccccc3)c(C)o2)c1,1,16,-6,3,-2,3
O=C(Nc1ccc(OCC(F)(F)C(F)F)c(C(F)(F)F)c1)c1ccccc1O,10,10,20*,-16,5,24*
O=C(CSc1nccc(=O)[nH]1)N1CCN(c2ccccc2)CC1,0,-13,3,1,-5,22
CC(=O)Nc1ccc(Sc2ncccc2C(=O)Nc2ccc(F)cc2)cn1,37*,-15,52*,-24,69*,12
COC(=O)CCCCCCCCCCN1CCCCC1,2,16,27*,-24,-8,-4
COC(=O)c1ccc(NC(=S)NCc2ccco2)cc1,1,-14,4,-3,2,30*
CC(=O)Nc1ccc(OCC(O)CN2CCN(S(=O)(=O)c3ccc(NC(C)=O)cc3)CC2)cc1 (stereo not drawn),0,13,-5,3,-5,-11
SMILES,M1 ag parental,CHO-K1 Ca PAM,CHRM1 antagonist,M1 PAM,CHRM1 agonist,CHO-K1 Ca antag
Cn1nnnc1SCC(=O)N1c2ccccc2Sc2ccc(Cl)cc21,1,15,30*,-20,-6,-10
NC(=O)c1ccc(Oc2ncc(C(F)(F)F)cc2Cl)cc1,16*,25,-7,10,-4,-1
O=C1C2C3c4ccccc4C(c4ccccc43)C2C(=O)N1c1nc(-c2ccccc2)cs1 (stereo not drawn),0,-2,-6,20*,0,5
COc1ccc2nc(NC(=O)CN3CCOCC3)sc2c1,0,-7,10,-12,-2,26*
O=C(Nc1cccnc1)Nc1cc(Cl)cc(Cl)c1,14,-13,15,-3,6,37*
O=C(CN1CCCC1)Nc1c(Cl)cccc1Cl,6,15,-6,2,-9,1
CCCCN1C[C@H](c2ccccc2)[C@@H](CC(=O)NC)C1=O,0,-9,-17,5,1,34*
Cc1c(/C=C/C(=O)c2ccccc2)cnn1C,16*,8,1,0,-1,-1
O=C(Nc1ccc(OCCO)cc1)c1csc([C@@H]2O[C@H](CO)[C@H](O)[C@H](O)[C@H]2O)n1,2,4,-21,9,-3,11
O=C(COc1ccc(Cl)cc1)Nc1ccc(C(=O)NCc2cccnc2)cc1,6,6,8,1,1,1
Cc1n[nH]c(=S)n1/N=C/c1ccc(OCc2ccc(Cl)cc2)cc1,0,-8,2,1,-3,25*
O=C(Nc1ccccc1)c1ccccc1OCc1ccc(F)cc1,3,-5,19,-10,-4,9
O=C(CNC(=O)c1ccccc1F)NCc1cccnc1,0,-18,14,3,-2,2
CC(C)C[C@H]1CN=C(Nc2ccccc2)N1CCc1ccc(F)cc1,64*,-17,25,-32,50*,23
CC(N)c1csc(Nc2nncc3ccccc23)n1 (stereo not drawn),3,11,102*,9,-9,0
COc1cccc(CN2CCCN(S(=O)(=O)c3ccc(Br)cc3)CC2)c1,0,4,37*,-21,-2,-6
Cc1ccc(CN2CCN(C(=O)/C=C/[C@H]3O[C@@H](n4cc(C)c(=O)[nH]c4=O)C[C@@H]3O)CC2)cc1,0,9,-28,5,1,-5
COc1ccc(NC(=O)c2cccc(N3C(=O)NC4CC3(C)Oc3ccccc34)c2)cc1 (stereo not drawn),2,11,-10,8,-3,-4
COc1ccc(C(=O)NCCc2nnc(SCC(=O)Nc3ccccc3)n2C)cc1,0,-8,-31,8,10,25*
CCOC(=O)C1CCCN(C(=O)C(CCSC)NC(=O)COc2ccccc2)C1 (stereo not drawn),0,-28,-3,5,2,10
Cc1cc(C)c[n+](CC(=O)c2ccc(-c3ccccc3)cc2)c1,0,18,36*,-23,-14,-7
